# High-throughput results deposited in PubChem by National Center for Advancing Translational Sciences (NCATS).
# Most compounds without a hit are left out; they make up all but 11% or so of the library.
# HP1b binding inh: HP1-beta chromodomain-methylated histone interaction inhibition | AID 540317 | P83916 | AlphaScreen HP1-beta / biotin-H3K9me3 peptide binding | Potency, µM (titrated, usually from 114 µM), most hits filed as inhibitors | actives 0.56% (n = 390,000); further: nearly all actives have a fitted effect of over 70% in size
# Target sequence (P83916 whole entry, looked up): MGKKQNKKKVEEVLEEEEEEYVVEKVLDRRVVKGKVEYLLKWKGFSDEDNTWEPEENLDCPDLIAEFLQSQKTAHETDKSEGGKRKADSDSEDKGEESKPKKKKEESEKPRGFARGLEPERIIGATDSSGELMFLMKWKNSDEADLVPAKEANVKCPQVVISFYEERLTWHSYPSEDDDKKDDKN
#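 Compound inhibition of the preformed complex between 50 nM HP1-beta and 50 nM biotinylated H3K9me3 peptide was read by AlphaScreen. Buffer was PBS pH 7.4 with 0.01% Tween-20. Incubations ran 30 min at room temperature, with 10 ug/mL donor/acceptor beads.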
# JMJD2A Tudor inh: inhibitors of human JMJD2A Tudor domain; AID 504339; O75164; actives 4.4% (n = 390,000); AlphaScreen JMJD2A-Tudor / H3K4me3 peptide binding; Potency, µM (top dose mostly 114 µM), usual class: inhibitors; further: nearly all actives have a fitted effect of over 50% in size
# G9a block: blocks human histone lysine methyltransferase G9a; AID 504332; Q96KQ7; Potency, µM (doses to about 102 µM), most hits filed as inhibitors; actives 8.8% (n = 350,000); G9a H3K9 monomethylation, AlphaScreen, 2 h; further: nearly all actives have a fitted effect of over 75% in size
# Target sequence (Q96KQ7 913-1193 limits assumed): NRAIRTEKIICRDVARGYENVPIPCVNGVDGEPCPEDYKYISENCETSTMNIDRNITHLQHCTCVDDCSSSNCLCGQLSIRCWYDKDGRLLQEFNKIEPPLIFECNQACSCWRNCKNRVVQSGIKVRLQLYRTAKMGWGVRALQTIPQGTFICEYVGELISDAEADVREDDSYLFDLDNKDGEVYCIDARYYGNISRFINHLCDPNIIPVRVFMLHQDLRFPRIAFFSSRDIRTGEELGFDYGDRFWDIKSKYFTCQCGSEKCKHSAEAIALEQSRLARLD
#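 G9a (20 nM) was preincubated 15 min with compound, then reacted 2 h at room temperature with 500 nM biotin-H3K9 peptide and 20 µM SAM. Monomethyl-H3K9 detected by AlphaScreen using anti-H3K9me1 antibody.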
# L3MBTL1 inh: blocks human L3MBTL1. Q9Y468. AlphaScreen L3MBTL1–H3K9me1 peptide binding. Potency, µM (doses to about 57.1 µM), usual class: inhibitors. actives 0.66% (n = 230,000); further: nearly all actives have a fitted effect of over 60% in size
#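 Read-out is AlphaScreen signal from streptavidin donor and nickel chelate acceptor beads (10 ug/mL final each) bridging L3MBTL1 (50 nM) and biotinylated K9-monomethylated H3(1-15) peptide (75 nM), after 30 min compound exposure at room temperature.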
# BAZ2B block: BAZ2B (human) inhibition; Q9UIF8; AlphaScreen BAZ2B-H3K14Ac peptide displacement; Potency, µM (series often up to 114 µM), most hits filed as inhibitors; actives 4.4% (n = 360,000); further: nearly all actives have a fitted effect of over 60% in size
#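 Complex of BAZ2B and biotin-H3K14Ac (50 nM apiece) forms over 30 min at RT, then faces library compounds up to 110 uM for another 30 min; AlphaScreen beads added, 20 min dark incubation, luminescence read.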
# Hits are given with their value; – = inactive; ? = inconclusive; · = not tested or not shown; ! = repeats disagree; [ ] = remark or other dose. The call rests on the fitted dose curve; in most records, active means well fitted inhibition curve with a large enough effect; inconclusive means small, poorly fitted or top-dose-only effect; inactive means no such curve, though single readings can be large or run the other way.
SMILES,HP1b binding inh,JMJD2A Tudor inh,G9a block,L3MBTL1 inh,BAZ2B block
CCOC(=O)c1cnc2nc(N3CCOCC3)nn2c1N,–,–,–,–,–
CN(C)CCN(C(=O)CCS(=O)(=O)c1ccccc1)c1nc2c(F)cccc2s1,–,–,28µM,·,–
COc1cccc(CNC(=O)c2ccc3c(c2)nc2n3CCCCC2)c1OC,–,–,–,·,–
Cc1ccc(Nc2nc(N/N=C/c3c[nH]c4ccccc34)nc(N3CCOCC3)n2)cc1,–,45µM,?,–,45µM
N#CCCN(Cc1cccnc1)S(=O)(=O)c1ccc(S(=O)(=O)N2CCCCCC2)cc1,–,–,–,–,–
CCC(=O)Nc1cc(-c2nc3cc(C)cc(C)c3o2)ccc1C,–,–,–,·,–
Cc1nc(NCCc2ccccc2)c2oc3ccccc3c2n1,–,–,79µM,·,?
CCCCc1ccc(/C=C2/C(=O)ON=C2c2ccccc2)s1,–,–,–,–,–
O=C(CC1C(=O)NCCN1Cc1cccc(C(F)(F)F)c1)NCCCOc1cccnc1 (stereo unspecified),–,–,?,·,–
CCOc1ccc(C2=NC(c3ccc(OC)cc3)=Nc3ccc(Cl)cc3N2)cc1,–,–,–,·,–
O=C(O)C1=NN(c2cc(Cl)c(S(=O)(=O)O)cc2Cl)C(=O)C1,–,6.31µM,·,·,·
c1ccc2c(c1)CCN(c1nc3cc4c(cc3s1)OCO4)C2,–,–,3.2µM,–[11.4 µM],?
COc1ccc(CNC(=O)CC(C)n2nc(C)cc2C)cc1 (stereo unspecified),–,–,–,·,–
COc1ccc(CCNC(=O)c2cc(Nc3ccccc3)nc3ccccc23)cc1OC,–,–,–,·,–
O=S(=O)(c1ccc(Br)cc1)c1nc(-c2ccco2)oc1SCc1ccccc1F,–,–,?,·,–
CCOC(=O)c1c(NC(=O)C2CC2)sc2c1CC(C)(C)OC2,–,–,35µM,·,–
CCS(=O)(=O)N1CCN(Cc2ccc([N+](=O)[O-])cc2)CC1,?,5.6µM,?,–,50µM
CCN(CC)c1ccc(-c2sc(Nc3ccccc3)n[n+]2-c2ccc(F)cc2)cc1,–,56µM,45µM,–,28µM
C=CCn1c(NC(=O)CC)c(C(=O)OCC)sc1=S,–,–,45µM,·,?
S=C(NCc1cccs1)Nc1ccccc1,–,–,–,–,–
Cn1c(-c2ccc3c(c2)OCO3)cnc1NC(=O)CCC(=O)NCCc1ccccc1,–,56µM,–,–,?
O=[N+]([O-])c1ccc(O)c(/C=N/Nc2ccccn2)c1,–,?,–,12.6µM,4.47µM
[O-]/C(=C(\C(=S)Nc1ccccc1F)[n+]1ccccc1)c1ccc(-c2ccccc2)cc1,–,–,32µM,–,–
CC1CCN(C(=O)COc2ccc(Nc3ccccc3)cc2)CC1,–,?,50µM,?,–
COc1cccc(-c2nc(CS(=O)CC(=O)NCc3ccc4c(c3)OCO4)c(C)o2)c1 (stereo unspecified),–,–,50µM,·,–
SMILES,HP1b binding inh,JMJD2A Tudor inh,G9a block,L3MBTL1 inh,BAZ2B block
CN(C)CCN1C(=O)C(=O)/C(=C(/O)c2ccc3c(c2)OCCO3)C1c1ccccn1 (stereo unspecified),–,–,31.6µM,–,56.2µM
COc1cc(C(=O)NCC(=O)N/N=C/c2ccc(-c3ccc([N+](=O)[O-])cc3)o2)cc(OC)c1OC,–,–,44.7µM,·,–
CC1CCc2c(sc3nnn(CC(=O)Nc4ccccc4Cl)c(=O)c23)C1 (stereo unspecified),–,–,–,·,–
COc1ccc(-n2c(=O)c3ccc(C(=O)NCc4ccc(C)cc4)cc3n(CC(=O)Nc3cccc(F)c3)c2=O)cc1,–,–,–,·,·
CCc1ccc(C(=O)c2cn(CC(=O)Nc3ccc4c(c3)OCO4)c3ccc(OC)cc3c2=O)cc1,–,8.9µM,14µM,·,79µM
CCc1ccccc1-n1c2c(cc(-c3nc(-c4ccc(Cl)cc4)cs3)c1=O)C(=O)CC(C)(C)C2,–,–,?,·,–
CCOC(=O)CC1C(=O)NCCN1C(=O)c1cc2c(=O)n3ccccc3nc2s1 (stereo unspecified),·,·,89µM,·,–
Cc1ccc(C(C2=C(O)CC(C)(C)CC2=O)C2C(=O)CC(C)(C)CC2=O)s1 (stereo unspecified),–,–,?,–,–
COc1ccccc1N1CCN(Cc2ccco2)CC1,–,3.2µM,?,–,?
CCCOc1ccc(C(=O)Nc2ccc(Cl)c(-c3nc4ncccc4o3)c2)cc1,–,–,–,·,–
COc1cccc(/C=N/NC(=O)c2c(-c3ccccc3)noc2C)c1OC,–,–,·,·,·
CCS(=O)(=O)N1CCc2cc(C(=O)Nc3cc(C(F)(F)F)ccc3Cl)ccc21,–,–,–,·,–
N#Cc1ccc(-c2cccs2)nc1SCc1ccc(Cl)cc1Cl,–,–,–,·,–
Cc1ccc(OCC(=O)c2c(O)c3ccccc3oc2=O)cc1C,–,40µM,–[12.7 µM],–,?
CCC1(c2ccccc2)NC(=O)N(CC(=O)Nc2ccccc2N2CCCC2)C1=O (stereo unspecified),–,–,40µM,–,–
O=c1[nH][nH]c(=S)n1C1CCCCC1,3.5µM,2.5µM,1.1µM,–,25µM
CC(=NNC(=S)N(Cc1ccccn1)Cc1ccccn1)c1cnccn1,?,18µM,·,·,·
N#Cc1c(-n2ncnc2-c2cccc(Cl)c2)sc2c1CCCCC2,–,–,–,·,–
CCOc1ccc(C(=O)C(C)OC(=O)c2nc(Cl)ccc2Cl)cc1 (stereo unspecified),–,–,–,–,–
Cc1cccnc1NC(=S)Nc1ccc(Br)cc1Cl,?,?,?,–,50µM
Cc1csc(NC(=O)CSc2sc3c(O)cc(=O)[nH]c3c2C#N)n1,–,–,50µM,·,?
Cn1c(=O)cc(SCC(=O)NCCC2=CCCCC2)c2ccc(Cl)cc21,–,–,–,–,–
Cc1cccc(CNC(=O)c2ccc(NC(=O)C3=CSCCO3)cc2)c1,–,20µM,–,·,–
O=C(CCCN1C(=O)/C(=C\c2ccccc2)SC1=S)Nc1cccc(C(=O)O)c1,–,–,?,·,?
CC(=O)c1ccc(S(=O)(=O)Nc2ccc(-c3ccc(N4CCCCC4)nn3)cc2)cc1,–,–,?,·,–
SMILES,HP1b binding inh,JMJD2A Tudor inh,G9a block,L3MBTL1 inh,BAZ2B block
CN(C)/C=C1/NC(=S)NC1=O,89µM,8.9µM,35µM,–,–
CCN(C(=O)CN1C(=O)CN(C)C1=O)c1cccc2ccccc12,–,–,·,–,·
CC(=O)Nc1nc(C)c(-c2csc(Nc3ccccn3)n2)s1,–,–,–,–,?
O=C(Cn1cnc([N+](=O)[O-])c1)Nc1ccc(F)c(Cl)c1,–,–,50.1µM,·,–
CCC1CCCCN1C(=S)NC(=O)c1cc(S(=O)(=O)N2CCOCC2)ccc1C (stereo unspecified),–,–,45µM,–,–
S=C(Nc1ccc2nsnc2c1)N1CCCCC1,–,–,16µM,–,–
